Screens: PubChem BioAssay, National Center for Advancing Translational Sciences (NCATS)
Only some compounds are listed: those with a hit (about 2.2% of all), similar ones and a draw of the others.
Abeta rescue: qHTS for compounds that reverse cellular toxicity of Amyloid beta (A-beta) peptide in yeast: Primary Screen; yeast expressing A-beta42, growth rescue, OD600, 48 h; response scale: 0% DMSO, 100% iron-clioquinol control; AID 1347071, 2019; Potency, µM (doses to about 46.1 µM), most hits filed as activators; 410,000 tested, 0.063% active; further: nearly all actives have a fitted effect of over 55% in size
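Growth rescue measured by 600 nm absorbance after 48 h yeast culture at 30 C with compound. Values normalized between DMSO and an equimolar ferric chloride plus clioquinol control.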
Mito fusion act: qHTS Assay for Small Molecule Inhibitors of Mitochondrial Division or Activators of Mitochondrial Fusion; S. cerevisiae fusion-defective mutant growth rescue, CellTiterGlo 48 h; Potency, µM (highest dose often 46.1 µM), inactives show top-dose growth rescue (activation), usual class: activators; 320,000 tested, 0.23% active; AID 485298, 2010; further: % of control where 0% means no effect; nearly all actives have a fitted effect of over 45% in size
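Temperature-sensitive fusion-defective S. cerevisiae (e.g. fzo1-1, mgm1-5) were grown with compound in YPEG medium (3% ethanol, 3% glycerol) for 48 hours at 37C. Growth rescue was measured as viability by CellTiterGlo luminescence after 10 minutes at ambient.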
aSyn yeast inh: qHTS of alpha-syn Inhibitors; 370,000 tested, 0.14% active; Yeast expressing alpha-synuclein, growth rescue, BacTiter-Glo, 24 h; Potency, µM (titrated, usually from 46.1 µM), for inactives: at the top dose growth rescue (activation), usual class: activators; further: % of control where 0% means no effect; nearly all actives have a fitted effect of over 65% in size
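Rescue of yeast growth: cells expressing toxic alpha-synuclein, induced in galactose at OD600 0.02, incubated with compound 24 h at 30 C. ATP luminescence quantified growth; inhibitors of toxicity appear as activators.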
FUS suppressor: qHTS for Suppressors of FUS Proteinopathy: Primary screen using FUS-linked yeast assay. 390,000 tested, 0.24% active. S. cerevisiae FUS-expressing, growth rescue, OD600, 24 h. Potency, µM (series often up to 76.6 µM), hits mostly activators. AID 1347120, 2019;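 further: plate controls were DMSO vehicle for no effect and reference control for full effect; nearly all actives have a fitted effect of over 55% in size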
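Toxicity suppression screen in FUS-yeast. Cells induced with 2% galactose, starting OD 0.005, treated 24hr at 30C with compounds at multiple final concentrations; growth by OD600.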
TDP-43 yeast inh: qHTS of TDP-43 Inhibitors; TDP-43 expressing yeast growth rescue, BacTiter-Glo, 24 h; Potency, µM (series often up to 46.1 µM), without a hit: top-dose growth rescue (activation), usual class: activators; 410,000 tested, 1.8% active; AID 652104, 2013; further: % of control where 0% means no effect; nearly all actives have a fitted effect of over 50% in size
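In this qHTS, compounds that restore growth of yeast expressing TDP-43 appear as activators. Cells (OD600=0.02, galactose medium, raffinose-pregrown) are incubated with compound 24 hr at 30 deg C and growth is quantified by BacTiter-Glo.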
An asterisk follows results filed as active; [ ] = remark or other dose. The call rests on the fitted dose curve; in most records, active means well fitted curve in the direction sought with a large enough effect; inconclusive means small, poorly fitted or top-dose-only effect, or another doubt; inactive means no such curve, though single readings can be large; an effect the other way counts as inactive or inconclusive. Potency means the concentration at half of the fitted maximal effect.

How did O=C(/C=C/c1cccc(Br)c1)c1ccc2c(c1)OCO2 do in these assays?
Abeta rescue: inactive; Mito fusion act: 5%; aSyn yeast inh: -12%; FUS suppressor: inactive; TDP-43 yeast inh: 11µM*

Results for O=C(CSCc1ccccc1Cl)N/N=C/c1ccco1 ?
Abeta rescue: inactive; Mito fusion act: -16%; aSyn yeast inh: -9%; FUS suppressor: inactive; TDP-43 yeast inh: 13µM*

How did COc1ccc([C@H]2CC(=O)C=C(c3ccc4ccccc4c3)C2)cc1OC do in these assays?
Abeta rescue: inactive; Mito fusion act: 11%; aSyn yeast inh: 10%; FUS suppressor: inactive; TDP-43 yeast inh: 16µM*

What do the screens show for `CC(C)(C)NC(=O)C(c1ccccc1)n1c(=O)c(-c2cc3ccccc3[nH]2)nc2ccccc21` (stereo not drawn)?
Abeta rescue: inactive; aSyn yeast inh: inconclusive; FUS suppressor: inconclusive; TDP-43 yeast inh: inconclusive

What do the screens show for `Cc1ccc(Cl)cc1N1CCN(C(=O)c2ccc(CS(=O)(=O)c3ccc(Br)cc3)o2)CC1`?
Abeta rescue: inactive; FUS suppressor: 22µM*; TDP-43 yeast inh: -13%

How did COc1ccc(C(=O)CSc2nc(-c3ccccn3)nc(C)c2Cl)cc1 do in these assays?
Abeta rescue: inactive; Mito fusion act: -1%; aSyn yeast inh: -11%; FUS suppressor: inactive; TDP-43 yeast inh: inconclusive

What do the screens show for `COc1ccc(-c2csc(C(O)c3ccc(F)c(F)c3)n2)cn1` (stereo not drawn)?
Abeta rescue: inconclusive; aSyn yeast inh: inconclusive; FUS suppressor: inactive; TDP-43 yeast inh: 22µM*

Results for Cc1cccc(C(=O)OCC(=O)N(CC(C)C)c2c(N)n(Cc3ccccc3)c(=O)[nH]c2=O)c1O ?
Abeta rescue: inactive; Mito fusion act: 6%; aSyn yeast inh: 1%; FUS suppressor: inactive; TDP-43 yeast inh: 4%

Results for COc1cccc(OC)c1C(=O)OCC(=O)NCc1ccco1 ?
Abeta rescue: inactive; Mito fusion act: -2%; aSyn yeast inh: 1%; FUS suppressor: inactive; TDP-43 yeast inh: 23%

What do the screens show for `O=C(NCCc1c[nH]c2ccccc12)OCc1cn(-c2ccc(F)cc2)nn1`?
FUS suppressor: inactive

How did COCCNC(=O)c1ccc(-c2nc(CN3CCc4ccccc43)c(C)o2)cc1 do in these assays?
Abeta rescue: inactive; aSyn yeast inh: 5%; FUS suppressor: inactive; TDP-43 yeast inh: inconclusive

How did CCCCCc1ccc(C2=NNC(=O)CC2)cc1 do in these assays?
Abeta rescue: inactive; Mito fusion act: -1%; aSyn yeast inh: 14%; FUS suppressor: inactive; TDP-43 yeast inh: 13µM*

How did Cc1cc(C)n2nc(C(=O)OCC(=O)Nc3ccc4c(c3)OCCO4)nc2n1 do in these assays?
Abeta rescue: inactive; Mito fusion act: 1%; aSyn yeast inh: 4%[1.84 µM]; FUS suppressor: inactive; TDP-43 yeast inh: 7%

What do the screens show for `COc1ccc(C(=O)Nc2ccc(N3CCOCC3)c(C(F)(F)F)c2)cc1OC`?
Abeta rescue: inactive; aSyn yeast inh: 3%; FUS suppressor: inactive; TDP-43 yeast inh: 20µM*

What do the screens show for `Cc1cc(N/N=C/c2ccc(F)cc2)nc(-n2nc(C)cc2C)n1`?
Abeta rescue: 13µM*; Mito fusion act: inconclusive; aSyn yeast inh: 9%; FUS suppressor: inactive; TDP-43 yeast inh: 15%

Results for CN(C)c1ccc(CNC(=O)c2cc3cc(S(=O)(=O)N4CCCCC4)ccc3n2C)cc1 ?
Abeta rescue: inactive; FUS suppressor: 8.9µM*; TDP-43 yeast inh: -2%

How did C=C1C(=O)[C@]23C[C@H]1CC[C@H]2[C@]1(C)[C@@H](OC(C)=O)CC[C@@](C)(C(=O)OC)[C@H]1C[C@@H]3OC(C)=O do in these assays?
Abeta rescue: inactive; aSyn yeast inh: 17%; FUS suppressor: inactive; TDP-43 yeast inh: 18µM*

How did O=C(OCc1cn(Cc2ccc(Cl)cc2)nn1)N1CCOCC1 do in these assays?
FUS suppressor: inactive

What do the screens show for `COc1ccc2c(-c3ccccc3)cc(SCC(=O)NC(N)=O)nc2c1`?
Abeta rescue: inactive; Mito fusion act: -1%; aSyn yeast inh: -1%; FUS suppressor: inactive; TDP-43 yeast inh: 3%

How did CC(=O)c1ccc(N/N=C(/C(N)=O)C2=NC(C)(C)Cc3ccccc32)cc1 do in these assays?
Abeta rescue: inactive; Mito fusion act: 17%; aSyn yeast inh: 0%; FUS suppressor: inactive; TDP-43 yeast inh: 15%

How did Cc1ccc(Nc2n[nH]c(C)c2[N+](=O)[O-])c(C)c1 do in these assays?
Abeta rescue: inactive; Mito fusion act: 10µM*; aSyn yeast inh: -19%; FUS suppressor: inactive; TDP-43 yeast inh: inconclusive

What do the screens show for `CCOC(=O)N1C(=O)[C@@](c2ccc(Cl)cc2)(C(C)C)N1C(=O)OCC`?
Abeta rescue: inactive; Mito fusion act: -1%; aSyn yeast inh: -27%; FUS suppressor: inactive; TDP-43 yeast inh: 20µM*

Results for Cc1c(C(=O)NCc2ccc3c(c2)OCO3)sc(=O)n1Cc1cccc(F)c1 ?
Abeta rescue: inactive; aSyn yeast inh: 1%; FUS suppressor: inactive; TDP-43 yeast inh: inconclusive

Results for C=CCN1C(=O)[C@@H](CC(=O)NCc2cccs2)[C@]2(C(=O)OCC)CCCCC/C=C/12 ?
FUS suppressor: inactive

How did Cc1ccc(NC(=O)c2ccc(Cn3cc(Br)cn3)o2)cc1 do in these assays?
Abeta rescue: inactive; Mito fusion act: 14%; aSyn yeast inh: -10%; FUS suppressor: inactive; TDP-43 yeast inh: 16µM*

How did O=C1N(CCCl)c2ccc(Br)cc2C12OCCO2 do in these assays?
Abeta rescue: inactive; Mito fusion act: -2%; aSyn yeast inh: 3%; FUS suppressor: inactive; TDP-43 yeast inh: 10µM*

Results for C=CCSc1nnc(-c2ccncc2)n1-c1ccc(OCC)cc1 ?
Abeta rescue: inactive; Mito fusion act: -1%; aSyn yeast inh: 29%; FUS suppressor: inactive; TDP-43 yeast inh: -2%

How did COC(=O)C1=C(C)NC(C)=C(C(=O)OC(C)(C)CN(C)CCC(c2ccccc2)c2ccccc2)C1c1cccc([N+](=O)[O-])c1 (stereo not drawn) do in these assays?
Mito fusion act: 0.65µM*; aSyn yeast inh: -20%

Results for CC(=O)c1ccccc1OC(=O)c1ccc(-c2ccccc2)cc1 ?
Abeta rescue: inactive; aSyn yeast inh: -16%; FUS suppressor: inactive; TDP-43 yeast inh: 25µM*

How did CC1CN(C(=O)COC(=O)c2ccc3ccccc3c2)CC(C)O1 (stereo not drawn) do in these assays?
Abeta rescue: inactive; aSyn yeast inh: 2%; FUS suppressor: inactive; TDP-43 yeast inh: 0%

Results for O=C(c1cc(-c2ccc(O)cc2)on1)N1CCN(c2ccccc2)CC1 ?
Abeta rescue: inactive; Mito fusion act: 24%; aSyn yeast inh: 10%; FUS suppressor: inactive; TDP-43 yeast inh: 10µM*

Results for COC(=O)/C=C1\S/C(=N\N=C\CC(=O)OC)NC1=O ?
Abeta rescue: inconclusive; Mito fusion act: -1%; aSyn yeast inh: -11%; FUS suppressor: 32µM*; TDP-43 yeast inh: -7%

Results for Cc1nc(N2CCC(C)CC2)c2c(C)c(C(=O)Nc3ccc(C(F)(F)F)cc3)sc2n1 ?
Abeta rescue: inactive; Mito fusion act: 6%; aSyn yeast inh: 13%; FUS suppressor: inactive; TDP-43 yeast inh: inconclusive
